Test results: PubChem BioAssay AID834 (PCMD, 2007)
The whole screen tested about 85,000 compounds, of which about 120 (0.14%) were called active. The entries come from a sample that favours actives as a whole. Unmarked numbers belong to inactive results.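 The calls were made as follows: active = inhibition above 20%; inactive = inhibition below 20%.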

assay: clotrimazole potentiators killing Candida biofilms, primary screen, with clotrimazole, Alamar Blue (AID 834);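 also: preformed 24 hr biofilms exposed to compound for 48 hr; 0% = biofilm without compound and 100% = blank killed by clotrimazole plus chlorhexidine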; settings: C. albicans biofilm + clotrimazole, at 6 µM, hits give high values

| Structure (SMILES) | inhibition |
| --- | --- |
| COC(=O)c1ccccc1Sc1c(/C=N/OCc2ccc(Cl)cc2)c(C(F)(F)F)nn1C | -1.64% |
| CC1=NN(/C(=N\c2nnc(C)s2)Nc2ccccc2)[C@H](c2ccc(C)cc2)S1 | 4.3% |
| CCOC(=O)N1CCN(Cc2nc(N)nc(Nc3ccc(C)cc3)n2)CC1 | 4.91% |
| CC(C)Nc1ncnc2c1nnn2Cc1ccccc1 | -1.71% |
| CCn1c(Cc2cccs2)nnc1SCC(=O)c1ccc(C)cc1 | 5.86% |
| Cc1nnc(SCC(=O)Nc2ncc3c(n2)CC(C)(C)CC3=O)s1 | 3.95% |
| COc1ccc(CN(Cc2ccco2)S(=O)(=O)c2ccc(S(=O)(=O)N3CCCC3)cc2)cc1 | 1.45% |
| COc1ccc(S(=O)(=O)Nc2ccc3oc(C)c(C(C)=O)c3c2)cc1 | -2.16% |
| C=CCNC(=O)c1cc2nc(C3CC3)cc(C(F)F)n2n1 | 3.65% |
| O=C(NC1CCCCC1)C1CC(=O)N(CCc2ccccc2)C1 (stereo not given) | 5.26% |
| CCOC(=O)c1ccc2c(c1)nc(SCC(=O)NC(C)C)n2CC | -0.28% |
| CC(C)(C)C1CCc2c(sc3nc(SCC(N)=O)nc(N)c23)C1 (stereo not given) | 9.53% |
| COC(=O)Nc1ncc(CN2CCCCC2)s1 | -1.41% |
| CC(=O)C1=C(C)NC(C)=C(C(C)=O)C1c1cn(-c2ccccc2)nc1-c1cccs1 | 4.22% |
| COC(=O)c1ccccc1Oc1c(F)c(F)nc(N2CCOCC2)c1F | 8.84% |
| CCN(CC)C(=O)CN(c1cccc(OC)c1)S(=O)(=O)c1ccc(C)cc1 | 3.27% |
| CCCc1nc2sc3c(c2c(=O)n1NC(=O)CCCl)CCCC3 | -7.02% |
| CCOc1ccc2c(c1)C(c1ccc(C)cc1)=NNC(c1ccc(C)cc1)=N2 | -0.27% |
| COc1ccccc1C(=O)N1CC2(C)CC1CC(C)(C)C2 (stereo not given) | -0.87% |
| CCc1cccc(C)c1N(C(=O)Cn1c(CO)nc2ccccc21)C(C)COC (stereo not given) | 2.34% |
| O=C(c1ccc(CN2CCOCC2)cc1)N1CCN(c2ccccc2F)CC1 | 3.38% |
| CCOc1ccccc1NC(=O)c1cccnc1 | 4.81% |
| OC(COc1ccc2c(c1)CCC2)CN1CCN(c2cccc(Cl)c2)CC1 (stereo not given) | 3.52% |
| Cn1c(-c2sc3cc(C(F)(F)F)cnc3c2-c2ccccc2)n[nH]c1=S | 1.53% |

| Structure (SMILES) | inhibition |
| --- | --- |
| O=C(NCC1CCCO1)c1ccc2ccccc2n1 (stereo not given) | 2.84% |
| Cc1cc(C)c(OCC(=O)N/N=C/c2ccco2)c(C)c1 | -5.16% |
| O=C1Nc2cc(Cl)c(Cl)cc2N(O)N1c1cc(Cl)cc(Cl)c1 | -1.77% |
| COC(=O)c1ccc(CSc2nnc(NC(C)C)s2)cc1 | 8.02% |
| CC(=O)NC1=NN(C(C)=O)C(C)(c2ccc(Cl)s2)S1 (stereo not given) | 6.61% |
| CC1=NN(C(C)C)C(=O)C1 | 9.86% |
| CCSc1nc(-c2ccc(OC)cc2)cc(-c2ccc(OC)cc2)c1C#N | 3.4% |
| CCS(=O)(=O)Nc1ccc(C2=NN(S(=O)(=O)c3ccc(F)cc3)C(c3ccco3)C2)cc1 (stereo not given) | 2.91% |
| CCOC(=O)C(C)n1cnc2sc(C)c(C)c2c1=O (stereo not given) | 9.63% |
| CC(=O)Nc1ccc(NC(=O)CSCc2cnn(-c3ccccc3)c2-n2cccc2)cc1 | 5.53% |
| COc1cc2c(cc1OC)C(C(C)C)=NC(C)(C)C2 | 4.82% |
| Cc1ccccc1-c1nnc(SCC(=O)NCc2ccc3c(c2)OCO3)n1C | 4.85% |
| COCC(=O)Nc1ccc(Br)cc1 | 5.17% |
| CCCc1nc(NCc2ccc3c(c2)OCO3)c2nnn(Cc3ccccc3Cl)c2n1 | 7.6% |
| CC(C)CC(=O)Nc1cc(C(F)(F)F)ccc1N1CCOCC1 | 1.97% |
| O=C1N=C(N2CCCC2)S/C1=C\c1cccc(Br)c1 | 2.13% |
| CC1(C)NC(=O)N(CCCCSc2ccc(Cl)cc2)C1=O | 4.05% |
| CC/C(O)=N\S(=O)(=O)c1ccc(N=NN(C)C)cc1 | 3.86% |
| COc1ccc(Br)cc1CN1CCN(C(=O)c2cccc(OC)c2OC)CC1 | -0.18% |
| Cc1ccc(/C=N/NC(=O)C2=NNC(c3ccccc3)(c3ccccc3)C2)c(O)c1 | 2.75% |
| CCCCCCNCCn1cnc2c(N)ncnc21 | 8.75% |
| COc1ccc(CCNc2ncnc3nc[nH]c23)cc1OC | 22.7% (active) |
| COc1ccc(CCNS(=O)(=O)c2ccc(F)cc2)cc1OC | 0.3% |
| CC(C)C(=O)Nc1ccc2c(c1)oc1ccccc12 | 9.6% |

| Structure (SMILES) | inhibition |
| --- | --- |
| CC1CCN(S(=O)(=O)c2ccc(S(=O)(=O)NCc3ccco3)cc2)CC1 | 6.18% |
| CCc1ccc(C2C(C#N)=C(N)Oc3n[nH]c(CC(=O)OC)c32)cc1 (stereo not given) | 8.34% |
| Cc1ccc(-n2ccc(=O)c(C(=O)O)n2)cc1 | 2.26% |
| CCCc1cc(=O)[nH]c(SCC(=O)c2cc(C)n(CCC)c2C)n1 | 9.55% |
| CCOC(=O)c1c(NC(=O)CSc2nnc(CNc3ccc(C)cc3C)o2)sc(C)c1C | 0.89% |
| COC(=O)c1cccc(-n2[nH]nnc2=S)c1 | -3.99% |
| CN(C)[C@@H]1C(=O)C(C(N)=O)=C(O)[C@@]2(O)C(=O)C3=C(O)c4c(O)ccc(Cl)c4[C@@H](O)[C@H]3C[C@@H]12 | 29.9% (active) |
| Fc1ccccc1/C=C1\CCCC2=C1Nc1ncnn1C2c1ccccc1F (stereo not given) | 56.5% (active) |
| CCCn1c(C)cc(C(=O)COC(=O)c2c(C)nn(-c3ccccc3)c2C)c1C | -1.14% |
| Cc1ccc(-c2noc(CSc3nnc(-c4ccncc4)n3-c3ccc(F)cc3)n2)cc1 | 5.84% |
| CCOc1ccc(C(=O)NC(C(=O)NCc2ccccn2)C(C)C)cc1 (stereo not given) | -4.48% |
| Cc1nnc(SCc2nc3ccccc3nc2C)s1 | 5.78% |
| CCOC(=O)/C(C#N)=C\c1c(C)cc(C)c(COC(C)=O)c1C | 5.54% |
| Cc1ccccc1-n1c(C)cc(/C=C2\NC(=O)NC2=O)c1C | 2.93% |
| COc1cc(C)c(C(C)C)cc1S(=O)(=O)n1ccnc1 | 1.15% |
| CCOc1cccc(NC(=O)Cn2nc(-c3ccc4c(c3)OCCO4)ccc2=O)c1 | -3.83% |
| CN1C(=O)C(CC(N)=O)N(NC(=O)c2ccc(Cl)cc2)C1=S (stereo not given) | 7.03% |
| COc1ccc(CN2CCCCC2C)cc1OC (stereo not given) | 0.38% |
| Cc1nnc(SCC(=O)NC2CCCC2)s1 | 1.39% |
| CCN1CCN(C(=O)C2(NC(=O)Nc3cccc(F)c3)CCCCC2)CC1 | -2.53% |
| CC(=O)N(C)c1ccc(NC(=O)C(F)(F)F)cc1 | 0.77% |
| CC(C)OC(=O)c1c(NC(=O)c2ccco2)sc2c1CCCC2 | 4.89% |
| CCn1c(SCC(=O)Nc2ccc(OC)c(OC)c2)nnc1-c1c[nH]c2ccccc12 | 2.3% |
| CC(=O)Oc1ccc(NC(=O)CCC2CCCCC2)c(C(=O)O)c1 | 4.27% |

| Structure (SMILES) | inhibition |
| --- | --- |
| Brc1ccc(-c2nnc(-c3ccccc3)o2)o1 | 6.11% |
| CCOc1c(Br)cc(/C=C2\C(=O)N(CCC#N)N=C2C)cc1OC | -1.46% |
| O=S(=O)(NCCc1ccccc1)c1ccccc1 | 5.09% |
| Cc1cc(SCC(=O)c2ccccc2)nc(SCC(=O)c2ccccc2)n1 | 9.02% |
| COc1ccccc1C(c1nnnn1C(C)(C)C)N1CCN(Cc2ccccc2)CC1 (stereo not given) | -0.02% |
| Cc1c(C=O)c2ccccn2c1C(=O)c1ccncc1 | -3.35% |
| OC(c1ccccc1)c1nccn1Cc1ccccc1 (stereo not given) | 6.12% |
| CCC(=O)Nc1ccc(S(=O)(=O)NCC2CCCO2)cc1 (stereo not given) | 5.21% |
| Cc1ccccc1CSCCNC(=O)c1ccc(Cl)c(S(=O)(=O)N2CCOCC2)c1 | 3.05% |
| C=CCOC(=O)C1=C(C)NC(SCC(=O)OCC)=C(C#N)C1c1ccc(C)cc1 (stereo not given) | 3.88% |
| CCOCCn1c(C(C)C)nc2ccccc21 | 0.21% |
| COCCNC(=O)Cn1cc(C(=O)c2cccs2)c2ccccc21 | -3% |
| Cn1c2c(c(=O)n(C)c1=O)C(c1cccc([N+](=O)[O-])c1)Nc1ccccc1O2 (stereo not given) | 6.05% |
| Cc1ccc(CS(=O)(=O)CCC(=O)NC2CC2)cc1 | 8.04% |
| Cc1ccc(C(=O)N/N=C/c2sc(=O)n(Cc3cccc(C(=O)O)c3)c2Cl)cc1 | 8.24% |
| C=CCN(C(=O)Cn1ncc2c1-c1cc(C)ccc1OC2)c1ccccc1 | 3.48% |
| Cc1ccc(-n2c(CNc3ccc(F)cc3)nnc2SCC(=O)N2CCOCC2)cc1 | 3.95% |
| O=C(NC(C(=O)NCCN1CCOCC1)C12CC3CC(CC(C3)C1)C2)C1CCCCC1 (stereo not given) | -1.05% |
| Cc1cccc(N2CCN(C(c3ccc(N(C)C)cc3)c3nnnn3C(C)(C)C)CC2)c1C (stereo not given) | 4.97% |
| S=c1[nH]nc(-c2ccc(Cl)cc2)n1CC1CCCO1 (stereo not given) | 7.93% |
| COc1ccc(Nc2ncc(C(=O)N3CCN(c4ccccc4OC)CC3)c3ccccc23)cc1 | 10.1% |
| CS(=O)(=O)Nc1ccc(C(=O)N2CCCC2)cc1 | 6.23% |
| Cn1c(Cc2cccc3ccccc23)nnc1SCC(=O)N1CCN(c2cccc(Cl)c2)CC1 | 2.35% |
